Assay outcomes: PubChem BioAssay, University of Kansas High Throughput Screening Laboratory
Shown are actives, neighbours in structure and some others; about 3.5% of the full set was active somewhere.
mHTT CaM bind – mHTT-calmodulin interaction abrogation; P42858; AlphaScreen His-mHTT/GST-CaM binding, luminescence; inhibition, % at 15 µM; 190,000 compounds, 3.6% hits;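 note: 0% = both proteins with DMSO and 100% = one protein alone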
Pf apPOL block – Pf-apPOL DNA polymerase inhibition. Recombinant Pf-apPOL, molecular beacon fluorescence, 1.5 h. inhibition, % at 10 µM. 210,000 compounds, 0.25% hits. AID 1794808
* = called active by the depositor; ! = not active in a repeat. Cut-off read from the data, not from the text of the source: active = inhibition above about 50%; inactive = the rest.

Screening CN1CCN(C(=O)c2ccc([N+](=O)[O-])cc2Cl)CC1 returned mHTT CaM bind -3 and Pf apPOL block 7.
`O=C(COc1nsnc1N1CCOCC1)Nc1ccc(Br)cc1` gave mHTT CaM bind 5 and Pf apPOL block -6.
COc1ccccc1NS(=O)(=O)c1ccc2[nH]c(=O)sc2c1 was read as mHTT CaM bind -2 and Pf apPOL block 0.
Screening O=C(c1cccc(F)c1)N1CCC(n2nc(-c3ccsc3)ccc2=O)CC1 returned mHTT CaM bind 95* and Pf apPOL block -1.
COc1ccc(OC)c(N2C=C(C#N)S(=O)(=O)c3ccc(C)cc32)c1 was read as mHTT CaM bind 1 and Pf apPOL block -1.
Screening Cc1ccc(S(=O)(=O)N2CCN(C(=O)c3ccccc3)C2c2ccc(N(C)C)cc2)cc1 (stereo not drawn) returned mHTT CaM bind 56* and Pf apPOL block -17.
Screening O=C(c1ccccc1)N1CCc2nc3cc(-c4ccccc4Cl)[nH]n3c(=O)c2C1 returned mHTT CaM bind 13 and Pf apPOL block 6.
`CCc1c(C)c(C#N)c2nc3ccccc3n2c1NCCCN(CC)CC` gave mHTT CaM bind -2 and Pf apPOL block 82*.
For Cc1ccc(N(C)S(=O)(=O)c2ccc3[nH]cc(C(=O)N4CCCCCC4)c(=O)c3c2)cc1C the results were mHTT CaM bind 58* and Pf apPOL block -7.
`CCc1ccccc1NC(=O)c1cc(C)n2nc(C)cc2n1` gave mHTT CaM bind -7 and Pf apPOL block -3.
Screening O=C(c1cccs1)N1CCCC(c2ccnc(Nc3ccccc3F)n2)C1 (stereo not drawn) returned mHTT CaM bind 30 and Pf apPOL block -1.
O=C(NC(NCC1CCCO1)C(Cl)(Cl)Cl)c1ccco1 (stereo not drawn) was read as mHTT CaM bind -1 and Pf apPOL block 97*.
Screening N#Cc1ccc(C(=O)N2CCOc3ccccc32)cc1 returned mHTT CaM bind -6 and Pf apPOL block 0.
For CCOC(=O)NC(=S)c1ccc(OC)cc1 the results were Pf apPOL block 3.
`CC(C)=C1SC(=O)N(CC(=O)Nc2ccc(S(N)(=O)=O)cc2)C1=O` gave mHTT CaM bind -8 and Pf apPOL block -2.
For CC1(C)Cc2c(sc3nc(NN)nc(NN)c23)CO1 the results were mHTT CaM bind 100* and Pf apPOL block -2.
For O=c1cc(-c2ccccc2)c2ccc(O)c(CN3CCOCC3)c2o1 the results were mHTT CaM bind -10 and Pf apPOL block 2.
For CCCn1c(C(=O)NCc2ccccn2)cc2sc(Br)cc21 the results were mHTT CaM bind 72* and Pf apPOL block -8.
COc1cc(C2c3c(-c4ccc(F)cc4)n[nH]c3C(=O)N2c2ccccc2)ccc1O (stereo not drawn) was read as mHTT CaM bind 78* and Pf apPOL block -1.
`Cc1cc(OCc2nc(C(=O)N3CCCC3)cs2)ccc1Cl` gave mHTT CaM bind 3 and Pf apPOL block -4.
Screening O=C(Nc1ccc([N+](=O)[O-])cc1)/C(=C/c1ccco1)NC(=O)c1ccco1 returned mHTT CaM bind 12 and Pf apPOL block -1.
`CCCNC1=C(N(C(C)=O)c2cccc(F)c2)C(=O)c2ccccc2C1=O` gave mHTT CaM bind 27 and Pf apPOL block -15.
`Cc1nn(-c2ccccc2)nc1CNC(=O)COc1ccccc1` gave Pf apPOL block -2.
O=C(NCCc1cccc(Cl)c1)c1ccc(Br)o1 was read as mHTT CaM bind -6 and Pf apPOL block 4.
For CCN1C(=O)C(O)(CC(=O)c2ccccc2)c2cc(Br)ccc21 (stereo not drawn) the results were mHTT CaM bind 2 and Pf apPOL block -6.
`CCCSc1nnc2c(n1)OC(c1ccco1)Nc1ccccc1-2` (stereo not drawn) gave mHTT CaM bind 7 and Pf apPOL block -5.
N=C1S/C(=C\c2ccc(-c3ccccc3C(=O)O)o2)C(=O)N1c1nccs1 was read as mHTT CaM bind 74* and Pf apPOL block -5.
Screening COCCNC(=O)c1cnn2c(-c3ccccc3Cl)ccnc12 returned mHTT CaM bind -3 and Pf apPOL block -4.
For O=C(COc1ccc2c(c1)C(=O)CC2)Nc1cccc(C(F)(F)F)c1 the results were mHTT CaM bind -13 and Pf apPOL block -6.
For C#CCSc1nc(N)c(C#N)cc1C#N the results were mHTT CaM bind -9.
For Oc1cc(O)c2ncccc2c1 the results were mHTT CaM bind 100* and Pf apPOL block 1.
For Cc1nc(-c2cn(C(C)C)c3ncccc23)sc1C(=O)Nc1ccc(F)cc1 the results were mHTT CaM bind 100* and Pf apPOL block -8.
COc1ccc(-n2nc(C(=O)NCC(=O)Nc3cccc(C)n3)c3ccccc3c2=O)cc1Cl was read as mHTT CaM bind 6 and Pf apPOL block 0.
`Brc1ccc(C=Nc2c(-c3ccco3)nc3ccccn23)cc1` gave mHTT CaM bind 33 and Pf apPOL block -1.
`O=[N+]([O-])c1cccc(-c2noc(-c3c(F)cccc3F)n2)c1` gave Pf apPOL block -2.
O=C(NCCCn1ccnc1)C(=O)NCc1ccc(F)cc1 was read as mHTT CaM bind 70* and Pf apPOL block -6.
For CC(C)CC(=O)Nc1nnc(CC(C)(C)C)s1 the results were mHTT CaM bind 1.
`O=C(NCC1COC2(CCCCC2)O1)c1cc(Cl)ccc1[N+](=O)[O-]` (stereo not drawn) gave mHTT CaM bind -5 and Pf apPOL block -1.
`Cc1cc(NC(=O)c2c(F)cccc2Cl)n(-c2nc(-c3ccccc3)cs2)n1` gave mHTT CaM bind -15 and Pf apPOL block -1.
Screening CCN1C(=O)c2cccc3c(NC(=O)c4ccc(S(=O)(=O)N(C)C5CC5)cc4)ccc1c23 returned mHTT CaM bind -11 and Pf apPOL block -5.
For O=C(NCc1ccc(Cl)cc1)c1ccc(N2CCNC(c3ccccc3)C2)nc1 (stereo not drawn) the results were mHTT CaM bind 16 and Pf apPOL block 5.
Screening Cc1ccc(C(=O)N2CCC(CCNC(=O)C3CCCC3)CC2)cc1 returned mHTT CaM bind 7 and Pf apPOL block -1.
COc1ccc(OC)c(C2C=C(c3cccc(Br)c3)Nc3nnnn32)c1 (stereo not drawn) was read as mHTT CaM bind 56* and Pf apPOL block 9.
Screening COc1cc(OC)cc(N2CCN(Cc3ccccc3)C(C)C2=O)c1 (stereo not drawn) returned mHTT CaM bind 49 and Pf apPOL block 2.
Screening CCCCCCCCOc1ccc(C(=O)c2ccc(F)cc2)cc1 returned Pf apPOL block 6.
For O=C(CNC1=NCCC1)c1ccc(-c2ccccc2)cc1 the results were mHTT CaM bind 100* and Pf apPOL block -1.
`O=C(Nc1ccc(S(=O)(=O)Nc2nccs2)cc1)Nc1ccc(Cl)c(Cl)c1` gave mHTT CaM bind 78* and Pf apPOL block -3.
Screening CC(=O)Nc1cccnc1-c1ccc(C(=O)Nc2ccc(C(C)C)cc2)cc1 returned mHTT CaM bind 24 and Pf apPOL block 1.
